Results on eight molecules are retold here after PubChem BioAssay (NCI).

Common to all, as to assay: NCI-60 one-dose screen, 48 h (100 = growth as untreated, 0 = no growth, -100 = all killed)
What all share (details): 10 µM unless noted

Assay [1] has as its system EKVX NSCLC.
Assay [2] concerns SN12C renal.
The test system of assay [3] is UO-31 renal.
Assay [4] has as its system TK-10 renal.
The test system of assay [5] is ACHN renal.
Assay [6] deals with A498 renal.
Assay [7] has as its system CCRF-CEM leukemia.
Assay [8] relates to MOLT-4 leukemia.
In assay [9] the test system is SR leukemia.
Assay [10] relates to RPMI-8226 leukemia.
Assay [11] concerns OVCAR-8 ovarian.
The subject of assay [12] is OVCAR-5 ovarian.
For assay [13], the system named is OVCAR-4 ovarian.
For assay [14], the system named is SK-OV-3 ovarian.
Assay [15] deals with IGROV1 ovarian.
Assay [16] has as its system OVCAR-3 ovarian.
Assay [17] relates to HS 578T breast.
Assay [18] relates to NCI/ADR-RES ovarian.
The test system of assay [19] is T-47D breast.
The subject of assay [20] is CAKI-1 renal.

SMILES strings stand for the structures. The panel holds about 83,000 compounds, 20% with a hit somewhere; the sample as a whole holds those more often.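 48-hour exposure, single concentration, 96-well plates; percent growth endpoint where 0 means no net growth. Active: below 10.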 Values without a mark were called inactive. The source made the active and inactive calls.

Take `CC(C)(C)Nc1nc2c(OCCc3ccccc3)cccn2c1-c1cccc(F)c1`: the growth in [1] was 5.55% (active); in assay [2], 6.27% (active); in assay [3], -11% (active); in assay [4], -6.22% (active); in assay [5], 5.29% (active); in assay [6], -18.9% (active). Moreover, the growth in assay [7] is 3.62% (active); in assay [8] it was -0.489% (active); in assay [9], -0.873% (active); in [10], -22.6% (active); in assay [11] it was 10.2%; in assay [12], 14.2%. Moreover, the growth is 19.2% in assay [13]; -17% (active) in [14]; 10.1% in [15]; -0.703% (active) in [16]; -4.86% (active) in assay [17]; 3.69% (active) in assay [18]. In addition, in assay [19], the growth was 5.21% (active).

With `CC(=NNc1ncnc2ccccc12)c1ccc(S(C)(=O)=O)cc1`, the growth is 91.1% in [1]; 97.2% in [2]; 73.1% in [3]; 152% in [4]; 103% in assay [5]; 89.4% in assay [20]. In addition, the growth in assay [7] is 99.9%; in [8], 100%; in assay [10], 98.6%; in assay [11], 98.2%; in assay [12], 111%; in [13], 122%. Also, the growth in [14] is 102%; in assay [15], 96.5%; in assay [16] it was 118%; in assay [17], 95.3%; in assay [18], 103%; in [19], 103%.

On to `Cc1ccc(-c2nc(C(Cl)Cl)nc3cc(-c4ccccc4)nn23)cc1`, for which the growth in assay [1] was -0.218% (active); in assay [2] it was 51.4%; in [3], 45.3%; in [4], 23.7%; in [5] it was -59.8% (active); in assay [6], -31.3% (active). Further, the growth is 37.8% in assay [7]; 1.15% (active) in [9]; 6.1% (active) in assay [10]; 10.3% in [11]; -8.77% (active) in [12]; -24% (active) in assay [13]. Also, the growth in assay [14] is -32.4% (active); in assay [15] it was 29.3%; in assay [16], -42.7% (active); in assay [17] it was 1.87% (active); in assay [18], 13.5%; in assay [19], 51%.

In the case of `COc1ccc(/C=C2\SC(=Nc3cc(C)[nH]n3)NC2=O)cc1`, the growth is 91.5% in [1]; 96% in [2]; 75.3% in [3]; 102% in assay [4]; 88.1% in assay [5]; 86.7% in assay [7]. Moreover, the growth was 82% in [9]; 88.2% in [10]; 103% in assay [11]; 90.3% in assay [12]; 97.4% in assay [13]; 85.7% in assay [14]. In addition, the growth in [15] is 97.3%; in assay [16], 104%; in assay [17], 91.4%; in [18], 98.3%; in assay [19] it was 85.2%.

As to `COc1cc(/C=C/C(=O)c2ccccc2)ccc1Oc1nc(NCCO)nc(N2CCOCC2)n1`, the growth in assay [1] is 95.5%; in assay [2] it was 97.3%; in assay [3], 80.8%; in [4], 124%; in [5], 98.4%; in assay [20] it was 86.2%. Also, the growth in [7] is 30.3%; in [8], 71.3%; in assay [10], 54.5%; in [11] it was 99.1%; in assay [12], 108%; in assay [13] it was 109%. Besides, the growth was 99.3% in [14]; 100% in assay [15]; 124% in assay [16]; 98% in assay [17]; 107% in [18]; 93.6% in [19].

For `COc1ccccc1C(=O)CSc1nc(Nc2ccc(S(N)(=O)=O)cc2)c2ccccc2n1`, the growth was 92.6% in assay [1]; 81.1% in [2]; 90.6% in [3]; 116% in assay [4]; 92.1% in assay [5]; 99.8% in [6]. The growth in [7] is 87.3%; in assay [8] it was 93%; in assay [9] it was 64.3%; in [10], 90.8%; in assay [11], 90.5%; in [12] it was 90.8%. The growth in assay [13] is 86.6%; in [14], 121%; in [15], 95.5%; in [16], 107%; in assay [17], 96.9%; in [18], 106%. Moreover, in assay [19], the growth is 89.6%.

On to `CNC(=O)c1cc(-c2ccc(NC(=O)Nc3ccc(N4CCN(C)CC4)c(C(F)(F)F)c3)cc2)nc2cccnc12`, for which the growth in assay [1] is -74% (active); in assay [2], -73.4% (active); in assay [3], -81% (active); in assay [4], -89.1% (active); in [5] it was -94.6% (active); in assay [6], 40.9%. The growth in assay [7] is -15.1% (active); in [8] it was -30.5% (active); in assay [9], -45.4% (active); in assay [10] it was -35.8% (active); in assay [11], -84% (active); in assay [12], -88.6% (active). In addition, the growth in assay [13] is -82.4% (active); in assay [14], 59.7%; in [15], -83.9% (active); in assay [17], -55.7% (active); in [18], -21.6% (active); in assay [19] it was -18.8% (active).

Turning to `CCCC(=O)NC(c1ccc(N(CC)CC)cc1)c1cc(C)c2cccnc2c1O` (centres undefined), the growth in assay [1] was 19.2%; in assay [2], 26.6%; in assay [3] it was 3.42% (active); in [4], 31.6%; in assay [5], 10.7%; in assay [20], 18.7%. Besides, the growth in assay [7] is 6.15% (active); in [8], 8.44% (active); in assay [11], 20.5%; in assay [12], 58%; in assay [13] it was 40.3%; in assay [14] it was 42%. Moreover, the growth in [15] was 14.1%; in assay [16], 18.6%; in assay [17], 50%; in assay [18], 6.31% (active); in [19], 26.3%.
